About 150 (0.041%) of roughly 370,000 compounds were called active. Roughly 14% stayed inconclusive and do not appear here. Calls come from the whole dose curve; as a rule, active = well fitted inhibition curve with a large enough effect; inconclusive = small, poorly fitted or top-dose-only effect; inactive = flat fitted curve, though single readings scatter. The sample as a whole holds a higher share of actives than the screen did.
Molecular target: Beta-lactamase (Escherichia coli (strain K12)) (UniProt P00811)
Sequence (P00811 whole entry, looked up): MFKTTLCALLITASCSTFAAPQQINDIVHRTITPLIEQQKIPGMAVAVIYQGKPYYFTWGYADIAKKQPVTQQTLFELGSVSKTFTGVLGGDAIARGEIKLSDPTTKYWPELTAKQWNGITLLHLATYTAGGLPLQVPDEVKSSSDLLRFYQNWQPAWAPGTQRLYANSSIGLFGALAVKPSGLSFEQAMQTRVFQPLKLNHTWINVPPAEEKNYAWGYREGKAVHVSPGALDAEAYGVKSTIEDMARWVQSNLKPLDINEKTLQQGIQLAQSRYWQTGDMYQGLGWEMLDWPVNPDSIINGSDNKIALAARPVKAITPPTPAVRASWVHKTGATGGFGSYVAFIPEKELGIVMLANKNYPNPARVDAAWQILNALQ
Assay: qHTS Inhibitors of AmpC Beta-Lactamase (assay with detergent); note: nearly all actives have a fitted effect of over 25% in size;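 for activity change, negative = inhibition: 0% = no-compound wells and -100% = no-enzyme wells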
Conditions: AmpC hydrolysis of nitrocefin, absorbance 480 nm, 0.01% Triton; series mostly up to 114 µM; activity change, negative = inhibition: at the top concentration
Experimental: NIH Molecular Libraries Probe Production Network [MLPCN] NIH Chemical Genomics Center [NCGC] Assay Provider: Professor Brian Shoichet, UCSF Assay Overview: This aggregation profiling approach exploits the sensitivity of aggregate formation to detergent. Inhibition of b-lactamase is measured in the presence and absence of 0.01% Triton X-100. This particular assay had the prescence of 0.01% Triton X-100. See Pubchem assay "Promiscuous and Specific Inhibitors of AmpC Beta-Lactamase (assay without detergent)" for related screen. Compounds that inhibit only in the absence of detergent are considered likely promiscuous aggregators. A screen of 1,030 compounds was performed in Brian Shoichet's lab in 96-well format. AmpC activity was measured by following the absorbance at 480 nm. Nitrocefin is a chromogenic substrate: while nitrocefin is yellow (lmax 390 nm), the product of its hydrolysis is red (lmax 486 nm, 17,000 M-1). AmpC beta lactamase was provided by Shoichet Lab, UCSF.
Buffer: 20 mM phosphate buffer, pH 7.0 Triton X-100: No Detergent screen: 0.0001%, Detergent screen: 0.01%. Reagents/Controls: Buffer in columns 3 and 4 as negative control (no enzyme). 5.3 nM AmpC in columns 1, 2, 5-48. Titration of UCSF compound 9 control (from 10 mM, then 1:2) pin-transferred to column 2. Column 1 is neutral (100% activity). Assay Steps: Six uL of reagents were dispensed to 1536-well Greiner black clear bottom plates. Compounds and controls (23 nL) were transferred via Kalypsys PinTool. The plates were incubated for 15 min at room temperature, and then 2 uL of 800 uM solution of nitrocefin was added to start the reaction. The plates were immediately transferred to and read every 20 seconds for 4 min on ViewLux (Perkin-Elmer) High-throughput CCD imager using 480 nm absorbance protocol. During dispense, reagent bottles were kept submerged into 4 deg C water bath. Keywords: NIH Roadmap, MLSCN, MLI, MLSMR, qHTS, NCGC, AmpC Beta-Lactamase, Aggregation
Potency is the fitted concentration of half-maximal effect.

SMILES | activity change, negative = inhibition | Potency
CCOc1ccc(CNC(=O)Cn2cc3c(n2)-c2c(oc(C(=O)N4CCCC4)c2C)CC3)cc1 | -4.37% (inactive) | –
COc1ccc(NC(=O)CCN2CCN(CCO)CC2)cc1 | 1.07% (inactive) | –
COc1ccc2c(Sc3ccc(C)cc3)c(C(=O)NC(C)c3ccccc3)[nH]c2c1 (stereo not drawn) | 1.51% (inactive) | –
CCc1cccc(C)c1Nc1c(-c2ccc(N(C)C)cc2)nc2ncccn12 | 7.08% (inactive) | –
COc1ccc(OCCCn2c(C3CC(=O)N(c4ccc(F)cc4)C3)nc3ccccc32)cc1 (stereo not drawn) | 20.7% (inactive) | –
CCOc1ccc(Nc2c(S(=O)(=O)c3ccccc3)cnc3ccccc23)cc1 | 1.55% (inactive) | –
CCOC(=O)c1nnn(CC(=O)NC(=O)Nc2ccccc2F)c1C(=O)OCC | 3.71% (inactive) | –
Cc1ccc(Nc2c(-c3ccc(N(C)C)cc3)nc3nc[nH]n23)cc1 | 18.3% (inactive) | –
CCOC(=O)c1sc(NC(=O)/C=C/c2ccc(C(C)C)cc2)c(C(=O)OCC)c1C | -0.936% (inactive) | –
Cc1ccc2cccc(NC(=O)c3ccc(OC(C)C)cc3)c2n1 | -6.92% (inactive) | –
Cc1nn(Cc2ccc(F)cc2)c(C)c1NC(=O)c1cc(CC(C)C)on1 | -7.87% (inactive) | –
CSc1ccc(CCNC(=O)c2cc(C)nc3c2c(C)nn3-c2cccc(F)c2)cc1 | 0.607% (inactive) | –
Cc1cc2c(cc1S(=O)(=O)CCC(=O)Nc1ccc(OC(F)(F)F)cc1)OCC(=O)N2 | 24.8% (inactive) | –
COc1ccccc1CNC(=O)CCn1c(=O)c2ccccc2n(CC(=O)Nc2cccc(Cl)c2)c1=O | 21.1% (inactive) | –
CCN(C(=O)c1sc2cc(OC)ccc2c1Cl)c1ccccc1 | 1.06% (inactive) | –
Cc1ccc(S(=O)(=O)c2c(Nc3cccc(Cl)c3)sc(C(=O)c3ccc4c(c3)OCO4)c2N)cc1 | 28.1% (inactive) | –
Cn1c2cc(B(O)O)sc2c2cnn(Cc3ccccc3F)c(=O)c21 | – | 2.82 µM (active)
Cc1ccc(C)c(NC(=O)C2CCCN(S(=O)(=O)c3cn(C)cn3)C2)c1 (stereo not drawn) | 1.52% (inactive) | –
COc1ccccc1C(=O)Nc1c(C(=O)Nc2ccc(C)cc2)oc2ccccc12 | -6.46% (inactive) | –
Cc1ccccc1CNC(=O)Cn1c(C)c2cnn(-c3ccccc3)c(=O)c2c1C | 19.2% (inactive) | –
O=C(O)c1ccc(CSc2nc3cccnc3n2Cc2cccc(F)c2)cc1 | 0.0903% (inactive) | –
CN1C(=O)/C(=C\c2cc(Br)cs2)c2ccccc21 | -18.1% (inactive) | –
COCCCNC(=O)c1ccc(NC(=O)c2nsc3ccccc23)cc1 | 1.67% (inactive) | –
CC(C)(C)NC(=O)C(c1ccncc1)N(C(=O)CNC(=O)c1ccco1)c1ccc2c(c1)OCO2 (stereo not drawn) | -14.3% (inactive) | –
O=C(Nc1ccc(Br)cc1)c1ccc(Br)c(S(=O)(=O)NCc2ccccc2)c1 | -1.49% (inactive) | –

SMILES | activity change, negative = inhibition | Potency
COc1ccc(-c2nc3sc(CCNC(=O)C(C)(C)C)c(C)n3n2)cc1 | -0.935% (inactive) | –
CCCCN1CC(c2nc3ccccc3n2CCCCOc2ccc(C)cc2C)CC1=O (stereo not drawn) | 20.3% (inactive) | –
CCc1ccccc1NC(=O)CSc1nnc([C@@H](NC(=O)OC(C)(C)C)C(C)C)o1 | -12.6% (inactive) | –
CC(C)C(=O)NC(=S)Nc1ccccc1F | -9.56% (inactive) | –
COc1cccc(N(C(=O)CNC(=O)c2ccco2)C(C(=O)NC2CCCCC2)c2cccnc2)c1 (stereo not drawn) | -8.32% (inactive) | –
COc1ccc(Cl)cc1S(=O)(=O)N1CCC(c2ccncc2)CC1 | 5.01% (inactive) | –
CCC(=O)N1CCc2cc(Br)cc(S(=O)(=O)Nc3ccc(C)cc3C)c21 | 4.3% (inactive) | –
COc1ccc(-c2nc3sc(CCNS(=O)(=O)c4ccc(F)c(C)c4)c(C)n3n2)cc1 | 1.12% (inactive) | –
CCOC(=O)c1ccc(NC(=O)CSc2nc3c([nH]c4ccccc43)c(=O)n2C)cc1 | 2.22% (inactive) | –
CCOC(=O)c1ccc(NC(=O)CCS(=O)(=O)c2ccc(C)cc2)cc1 | -5.95% (inactive) | –
CCOC(=O)c1c(CNCc2ccccc2F)c2sc(C)cc2n1C | -3.41% (inactive) | –
COC(=O)C1=C(Nc2ccc(OC)cc2)C=C(C)C(C(=O)OC)C1c1ccc(C)cc1 (stereo not drawn) | -11.6% (inactive) | –
COc1ccc(-c2nc3nc(C)cc(C)n3c2Nc2c(C)cccc2C)cc1 | 8.99% (inactive) | –
CCOc1ccc(C(=O)/C=C/c2cn(CC(O)CN3CCCCCC3)c3ccccc23)cc1 (stereo not drawn) | 16.8% (inactive) | –
Cc1ccc(Cl)cc1NC(=O)CSc1nc2ccccc2nc1Cc1ccccc1 | 21.3% (inactive) | –
COc1ccc(OC)c(NC(=O)Cn2c(=O)n(Cc3ccccc3)c(=O)c3ccccc32)c1 | 5.51% (inactive) | –
Cc1ccc2nc(COc3cccc(NC(=O)Nc4ccc(C)c(Cl)c4)c3)cc(=O)n2c1 | 2.19% (inactive) | –
C[C@@H](NC(=O)OC(C)(C)C)c1nnc(S(=O)(=O)Cc2ccccc2)o1 | – | 8.91 µM (active)
CCOc1ccc(NC(=O)CCc2c(C)nn(-c3ccc(N4CCCC4)nn3)c2C)cc1 | -8.16% (inactive) | –
CCOc1ccc(/C=C(\C#N)c2nc3ccccc3c(=O)[nH]2)cc1OC | -3.18% (inactive) | –
CC(Oc1ccccc1F)C(=O)NN (stereo not drawn) | – | 79.4 µM (active)
O=C(CSc1nccn1-c1ccc(F)cc1)Nc1cccc2ccccc12 | 0.247% (inactive) | –
Cc1c(C(=O)N2CCCC2)oc2c1-c1nn(CC(=O)NCc3ccc(OC(C)C)cc3)cc1CC2 | -0.874% (inactive) | –
CCCN(CCC)CCNC(=O)c1ccc2c(c1)NC(=O)C(CS(=O)(=O)Cc1cccc(Br)c1)N2 (stereo not drawn) | 4.65% (inactive) | –
Cn1c(=O)sc2cc(NS(=O)(=O)c3ccc(C(C)(C)C)cc3)ccc21 | 23.6% (inactive) | –

SMILES | activity change, negative = inhibition | Potency
Cc1ccc(NC(=O)c2cc(S(=O)(=O)NCCC3=CCCCC3)ccc2F)cc1C | -2.66% (inactive) | –
COc1ccccc1NC(=O)COC(=O)COc1ccccc1F | 4.46% (inactive) | –
CC(=O)N1CCCc2cc(S(=O)(=O)Nc3ccc(Cl)cc3F)ccc21 | -0.767% (inactive) | –
COc1ccc(C2CC(=O)N(Cc3ccccc3C)c3c2c(C)nn3-c2nc(C)cc(C)n2)c(OC)c1 (stereo not drawn) | 14.8% (inactive) | –
COc1ccc(-c2cc(C(F)(F)F)n3nc(-c4ccccc4)cc3n2)cc1OC | 0.338% (inactive) | –
CC1CCCN(S(=O)(=O)c2ccc3[nH]c(=O)cc(C(=O)NCCc4ccc(Cl)cc4)c3c2)C1 (stereo not drawn) | 7.12% (inactive) | –
Cc1ccc(-n2c3nc(=O)[nH]c(=O)c-3cc3c(Cl)cccc32)cc1 | 17.3% (inactive) | –
CCOc1ccc(NC(=O)c2c(NC(=O)Cc3ccccc3)sc3c2CCCCC3)cc1 | -6.09% (inactive) | –
CCOc1cc(C2C(C(=O)OC)=C(C)NC3=C2C(=O)c2ccccc23)ccc1O (stereo not drawn) | -0.36% (inactive) | –
CCCn1c(=N)c(C(=O)NCc2ccccc2)cc2c(=O)n3cccc(C)c3nc21 | 6.68% (inactive) | –
Cc1ccc(NC2=C(Cl)C(=O)OC2OC(=O)c2ccccc2C)cc1 (stereo not drawn) | – | 6.31 µM (active)
Cc1ccccc1C(=O)O | -5.95% (inactive) | –
Fc1ccc(C(Nc2ccc(Cl)c(C(F)(F)F)c2)c2nnc(-c3ccccc3)o2)cc1 (stereo not drawn) | 5.04% (inactive) | –
O=C(Nc1ccc(S(=O)(=O)N2CCC(c3nc4ccccc4s3)CC2)cc1)c1ccccc1F | 16.5% (inactive) | –
CCCNc1ncnc2c1c(-c1ccccc1)cn2-c1ccc(OCC)cc1 | 7.73% (inactive) | –
Cc1cc(C)c(NC(=O)c2cc3sc(Cl)cc3n2C)c(C)c1 | – | 56.2 µM (active)
CSc1ccccc1-c1nnc(NC(=O)c2ccc3c(c2)OCCO3)o1 | 5.64% (inactive) | –
O=C(Cn1c(=O)n(-c2ccc(F)cc2)c(=O)c2sccc21)Nc1cccc(C(F)(F)F)c1 | 0.688% (inactive) | –
Cc1cccc(NC(=O)Cn2c(C(F)(F)F)nc3ccccc32)c1C | 5.01% (inactive) | –
O=C(/C=C/c1ccccc1)Nc1cc(-c2nc3cc(Cl)ccc3o2)ccc1Cl | -2.1% (inactive) | –
Cc1ccc(NC(=O)c2cc3cc(C)ccc3n2C)cc1 | -3.66% (inactive) | –
Cc1ccc(CNS(=O)(=O)c2ccc(-c3cc(C(F)(F)F)on3)s2)cc1 | -0.38% (inactive) | –
CCN(CC)S(=O)(=O)c1ccc2c(c1)N(CC(=O)NCC(C)c1ccccc1)C(=O)CO2 (stereo not drawn) | 18.7% (inactive) | –
Cc1ccc(C(=O)NCCSc2c(C)[nH]c3ccccc23)cc1C | 9.55% (inactive) | –
Cc1ccc(C)c(N2CCN(CCCNC(=O)Nc3ccc(Cl)cc3)CC2)c1 | 16.9% (inactive) | –

SMILES | activity change, negative = inhibition | Potency
CCOc1cc(C(=O)NCCc2csc3nc(-c4ccc(C)cc4)nn23)cc(OCC)c1OCC | 11.5% (inactive) | –
COc1ccc(C(=O)ON=C2c3ccccc3-c3ccccc32)cc1OC | -7.74% (inactive) | –
CCCCn1cc(S(=O)(=O)c2ccc(OCC)cc2)c(=O)c2cc(OC)c(OC)cc21 | 0.326% (inactive) | –
Cc1nn(C(=O)c2c(F)cccc2F)c(C)c1S(=O)(=O)N1CCOCC1 | 11.4% (inactive) | –
O=C(Nc1ccc2nc(SCCOc3ccccc3)sc2c1)c1ccco1 | 13.9% (inactive) | –
COc1cc2nc(SCc3ccc(F)cc3)n3nc(CCn4c(C)nc5ccccc54)nc3c2cc1OC | 3.25% (inactive) | –
Cc1ccccc1C(=O)OC1OC(=O)C(Cl)=C1Nc1ccccc1 (stereo not drawn) | – | 14.1 µM (active)
Nc1ccc(Nc2cc(O)c3ncccc3c2)cc1 | -4.05% (inactive) | –
CC1CCN(S(=O)(=O)c2ccc3c(c2)N(CC(=O)NCCc2ccccc2)C(=O)CO3)CC1 | 15.2% (inactive) | –
CCOC(=O)c1c(NC(=O)c2ccc(S(=O)(=O)N(CC)CC)cc2)sc2c1CCCCC2 | -9.3% (inactive) | –
CCOC(=O)c1scc(-c2ccc(C)cc2)c1S(=O)(=O)Nc1cc(C)ccc1C | 19.9% (inactive) | –
COc1ccc2c(c1)c(=O)c(S(=O)(=O)c1ccc(F)cc1)cn2CC(=O)Nc1ccc(C)cc1C | -3.33% (inactive) | –
Cn1c(=O)nc2n(-c3ccc(Br)cc3)c3cccc(Cl)c3cc-2c1=O | 3.23% (inactive) | –
CCCN(C(=O)Cn1cc(S(=O)(=O)N2CCN(c3ccccc3F)CC2)c2ccccc2c1=O)c1cccc(C)c1 | 15.1% (inactive) | –
COC(=O)c1cc(NC(=O)c2cnc(SC)nc2-c2ccccc2)cc(C(=O)OC)c1 | 7.39% (inactive) | –
CC(C)(C)c1ccc(C(=O)NCC(c2ccc(Cl)cc2)N2CCOCC2)cc1 (stereo not drawn) | 2.83% (inactive) | –
CCc1ccccc1NC(=O)Cn1c(=O)n(CC2CCC(C(=O)NCCc3ccccc3)CC2)c(=O)c2ccccc21 (stereo not drawn) | -3.1% (inactive) | –
CCOc1ccc(-c2n[nH]c3c2C(c2ccccc2OC)N(c2ccc(Br)cc2)C3=O)cc1 (stereo not drawn) | -2.45% (inactive) | –
O=C(Cn1cc(SCc2ccccc2)c2ccccc21)N1CCCCC1 | -4.92% (inactive) | –
CCC1=Nc2cc(C(=O)NCCCOC(C)C)ccc2Sc2ccc(C)cc21 | -0.0613% (inactive) | –
Cc1ccccc1C(=O)Nc1ccccc1NC(=O)c1ccccc1C | 0.475% (inactive) | –
Cc1ccc(Cl)cc1N1CCN(C(=O)c2cccn3c(=O)c4cc(Cl)ccc4nc23)CC1 | 7.06% (inactive) | –
CC(C)(C)c1ccc(S(=O)(=O)N2CCN(C(=O)c3cc(-c4ccc(Br)cc4)n[nH]3)CC2)cc1 | 9.24% (inactive) | –
